A number with no mark means an inactive call. The rule behind the calls is not given here.
These compounds were tested on Aerobactin synthetase IucA (Klebsiella pneumoniae hvKP1) (assay: IucA enzyme inhibition, primary screen, biochemical, Spectrum library (AID 1346200;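 note: 100% = wells without compound and 0% = wells lacking enzyme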)). Settings: malachite green pyrophosphate, A620, at 8 µM, stronger effect = lower value.

Row | Structure (SMILES) | activity remaining
1 | Nc1ccc(S(=O)(=O)Nc2ccccn2)cc1 | 97.8%
2 | C[C@@H]1O[C@@H](O[C@H]2[C@@H](Oc3cc(O)c4c(c3)O[C@H](c3ccc(O)cc3)CC4=O)O[C@H](CO)[C@@H](O)[C@@H]2O)[C@H](O)[C@H](O)[C@H]1O | 117%
3 | C=C1C(=O)O[C@@H]2C3OC3(C)CC/C=C(\C)CC[C@@H]12 (stereo partly specified) | 105%
4 | CC1(C)S[C@@H]2[C@H](NC(=O)[C@H](C(=O)O)c3cccs3)C(=O)N2[C@H]1C(=O)O | 102%
5 | NC(Cc1ccc(Cl)cc1)C(=O)O (stereo unspecified) | 108%
6 | COC(=O)[C@H](c1ccccc1Cl)N1CCc2sccc2C1 | 119%
7 | COC(=O)C[C@H]1C2(C)CC34OC5(C)O[C@@]6([C@H](OC(C)=O)C(OC(C)=O)[C@]7(C)C(/C(=C(/O)C(C)C)C(=O)O[C@H]7c7ccoc7)[C@@]6(O5)[C@H](OC(C)=O)[C@@]3(O)C2OC(=O)C(C)C)[C@]14C (stereo partly specified) | 104%
8 | Nc1ccc(S(=O)(=O)Nc2ncccn2)cc1 | 120%
9 | O=C(/C=C/c1ccc(O)c(O)c1)O[C@@H]1C[C@](O)(C(=O)O)C[C@@H](O)[C@H]1O | 103%
10 | CCOC(=O)c1ccc(O)cc1 | 114%
11 | CCN(CC)CCOc1ccc(/C(=C(\Cl)c2ccccc2)c2ccccc2)cc1 | 111%
12 | COC1(C)CCC2OC2(C)CCC2C1CC2(C)C (stereo unspecified) | 113%
13 | C[C@@H]1[C@H]2[C@H](O[C@@H]3O[C@H](CO)[C@@H](O)[C@H](O)[C@H]3O)OC=C(C(=O)O)[C@H]2C[C@@H]1O | 120%
14 | Nc1nc(/C(=C/CC(=O)O)C(=O)N[C@@H]2C(=O)N3C(C(=O)O)=CCS[C@H]23)cs1 | 117%
15 | CO[C@@]1(NC(=O)CSCC#N)C(=O)N2C(C(=O)O)=C(CSc3nnnn3C)CSC21 (stereo partly specified) | 98.6%
16 | COC(=O)[C@@H]1OC(=O)C2OC23[C@@]1(C)CCC1[C@]2(C)C(C[C@@H](O)[C@]13C)C(C)(C)[C@H](OC(C)=O)C[C@@H]2OC(C)=O (stereo partly specified) | 96.4%
17 | NC(=O)NC(=O)Cc1ccccc1 | 93%
18 | CC1=C(/C=C/C(C)=C/C=C/C(C)=C/CO)C(C)(C)CCC1 | 105%

Row | Structure (SMILES) | activity remaining
19 | C=C1C[C@]23C[C@@]1(O)CC[C@H]2[C@@]12C=C[C@H](O)C(C)(C(=O)O1)[C@H]2[C@@H]3C(=O)O | 121%
20 | COc1cc(O)c2c(=O)cc(-c3ccc(OC)c(-c4c(O)cc(O)c5c(=O)cc(-c6ccc(O)cc6)oc45)c3)oc2c1 | 118%
21 | Oc1c(Cl)cc(Cl)cc1Sc1cc(Cl)cc(Cl)c1O | 118%
22 | C[C@]12CCC3c4ccc(O)cc4CCC3C1CCC2=O (stereo partly specified) | 103%
23 | CC(C)[C@@H]1CC[C@@H](C)CC1=O | 120%
24 | CON | 103%
25 | CC(=O)O[C@H]1C[C@@H](OC(C)=O)C(C)(C)C2C[C@@H](OC(C)=O)[C@]3(C)C([C@H](OC(C)=O)C[C@@]4(C)[C@H](c5ccoc5)OC(=O)[C@H]5O[C@]543)[C@]21C (stereo partly specified) | 104%
26 | CC(CCC(=O)O)[C@H]1CCC2C3C(C[C@H](O)[C@@]21C)[C@@]1(C)CC[C@@H](O)C[C@H]1C[C@H]3O (stereo partly specified) | 99.6%
27 | COc1cc2c(cc1OC)C1(O)C(=O)c3ccc(O)c(C(=O)O)c3OC1CO2 (stereo unspecified) | 117%
28 | CN1CCOC(c2ccccc2)c2ccccc2C1 (stereo unspecified) | 110%
29 | COc1ccc2c(c1)[C@@]1(C)CCC(=O)C[C@@H]1CC2 | 118%
30 | Cc1cccc(N(C)C(=S)Oc2ccc3ccccc3c2)c1 | 116%
31 | O=C(O)CN1C(=O)c2cccc3cccc(c23)C1=O | 111%
32 | COc1ccc(-c2coc3c(O)c(OC)ccc3c2=O)cc1 | 115%
33 | CO[C@H]1/C=C/O[C@@]2(C)Oc3c(C)c(O)c4c(O)c(c5c(nc6cc(C)ccn65)c4c3C2=O)NC(=O)/C(C)=C\C=C\[C@H](C)[C@H](O)[C@@H](C)C(O)[C@@H](C)[C@H](OC(C)=O)[C@@H]1C (stereo partly specified) | 110%
34 | c1ccc2c(c1)CN1CCCC1=N2 | 99.8%
35 | CC(C)CCCC(C)[C@H]1CCC2C3CC=C4C[C@@H](O)CC[C@]4(C)C3CC[C@@]21C (stereo partly specified) | 117%
36 | COc1cc2c(cc1OC)C(=O)C(CC1CCN(Cc3ccccc3)CC1)C2 (stereo unspecified) | 107%
